This note sets out measurements from PubChem BioAssay (NCATS).

Results filed as inconclusive are left out. Calls of active or inactive are those of the source. Unless noted, calls come from the whole dose curve; as a rule, active = well fitted inhibition curve with a large enough effect; inconclusive = small, poorly fitted or top-dose-only effect; inactive = flat fitted curve, though single readings scatter.

The nature of assay [1]: qHTS drug screen for cell cycle checkpoint inhibitors in PARPi-resistant BRCA-mutant ovarian cancer cell lines. (AID 1963452; calls by dose curve). As to conditions: PEO1/OlaR viability, CellTiter-Glo luminescence, 96 h, stronger effect = lower value. A digest of the protocol:
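PEO1, PEO4 and PEO1/OlaR ovarian cancer cells, 600 per well, exposed 96 h at 37C to a dilution series. Viability read by CellTiter-Glo luminescence, normalized to DMSO and empty wells; activity summarized as Z-AUC.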

The nature of assay [2]: qHTS profiling for inhibitors of Plasmodium falciparum proliferation (AID 504749).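 For activity, negative = inhibition: 0% = DMSO vehicle and full inhibition = artemisinin control.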 Note: nearly all actives have a fitted effect of over 60% in size. Note: potency is the fitted concentration of half-maximal effect. Conditions: P. falciparum in erythrocytes, SYBR Green DNA, 72 h, at 28.7 µM (top of the series). The method in brief:
(§1)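 In a 72 h erythrocytic culture (37 C, humidified, 5% CO2) at 2.5% hematocrit and 0.3% starting parasitemia, compounds were tested; SYBR Green I in detergent lysis buffer stained parasite DNA overnight.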
A general note: In qHTS, concentration-response curves come from the screen itself.

Assay [3] concerns 3D7. Described as above. Conditions: P. falciparum in erythrocytes, SYBR Green DNA, 72 h; series mostly up to 28.7 µM. A digest of the protocol:
as §1

In assay [4] the test system is 7G8. The description is as above. Conditions: P. falciparum in erythrocytes, SYBR Green DNA, 72 h; series mostly up to 28.7 µM. The method in brief: as §1
The subject of assay [5] is AA1029. Described as above. Conditions: P. falciparum in erythrocytes, SYBR Green DNA, 72 h; series mostly up to 28.7 µM. The method in brief: as §1
Assay [6] deals with AS120. The assay is described as above. Conditions: P. falciparum in erythrocytes, SYBR Green DNA, 72 h; series mostly up to 28.7 µM. A digest of the protocol: as §1
Assay [7] deals with ATS189. Described as above. As to conditions: P. falciparum in erythrocytes, SYBR Green DNA, 72 h; series mostly up to 28.7 µM. A digest of the protocol:
as §1

Assay [8] concerns ATS95. Described as above. Conditions: P. falciparum in erythrocytes, SYBR Green DNA, 72 h; series mostly up to 28.7 µM. A digest of the protocol: as §1
Assay [9] has as its system C2A. The assay is described as above. Conditions: P. falciparum in erythrocytes, SYBR Green DNA, 72 h; series mostly up to 28.7 µM. The method in brief:
as §1

The subject of assay [10] is CP185. The assay is described as above. As to conditions: P. falciparum in erythrocytes, SYBR Green DNA, 72 h; series mostly up to 28.7 µM. The method in brief: as §1
Assay [11] concerns CP191. The assay is described as above. Conditions: P. falciparum in erythrocytes, SYBR Green DNA, 72 h; series mostly up to 28.7 µM. The method in brief: as §1
In assay [12] the test system is CP192. Described as above. Conditions: P. falciparum in erythrocytes, SYBR Green DNA, 72 h; series mostly up to 28.7 µM. A digest of the protocol:
as §1

Assay [13] concerns CP194. The description is as above. Conditions: P. falciparum in erythrocytes, SYBR Green DNA, 72 h; series mostly up to 28.7 µM. The method in brief:
as §1

Assay [14] has as its system CP201. Described as above. Conditions: P. falciparum in erythrocytes, SYBR Green DNA, 72 h; series mostly up to 28.7 µM. The method in brief: as §1
The nature of assay [15]: qHTS for identification of novel therapeutic agents for treatment of microphthalmiaassociated transcription factor (MiT) renal cell carcinoma (RCC) (AID 1963991). As to conditions: CellTiter-Glo, 48 h, stronger effect = lower value. A digest of the protocol: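 Three TFE3-fusion RCC cell lines (UOK109, UOK124, UOK145), 500 cells/well, were exposed to the 1912-compound MIPE 4.0 library for 48 hours at 37 C. Viability was read by CellTiter-Glo luminescence, normalised to DMSO (100%) and empty wells (0%), with 11-concentration curve fits.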

The mark [16] stands for this setting: measured here: PEO1 parental Z-AUC.
The mark [17] stands for this setting: TFE3-RCC UOK109 viability, measured here: UOK109 Z-AUC.
The mark [18] stands for this setting: TFE3-RCC viability, measured here: UOK124 Z-AUC.
[19] abbreviates: TFE3-RCC viability, measured here: UOK145 Z-AUC.

As for `CCOC(=O)c1c(C)n(C)c2ccc(O)cc12`, the values for the Z-AUC in assay [1], in assay [1] (setting [16]) and in [1] (measured here: PEO4 Z-AUC) were 1.13 (inactive), 0.765 and 0.891, respectively. Moreover, the activity, negative = inhibition in assay [2] (parasite line A) was 15.4% (inactive); in assay [2] (parasite line B), 20.5% (inactive). For the same compound, the Potency entry in assay [3], in assay [4], in [5], in assay [6], in assay [7] and in assay [8] was “inactive” each time. The Potency result in assay [9], in assay [10], in [11], in assay [12], in assay [13] and in assay [14] was “inactive” in each case.
`N=C(N)c1ccc2cc(OC(=O)c3ccc(N=C(N)N)cc3)ccc2c1`: the results for the Z-AUC in [1], in assay [1] (setting [16]) and in assay [1] (measured here: PEO4 Z-AUC) were 0.0758 (inactive), 0.542 and 0.795, respectively. Besides, the z-score in assay [15] (setting [17]) was 0.107; in assay [15] (setting [18]), -0.0134; in assay [15] (setting [19]), 0.0541. In addition, the Potency in assay [4] was 11.2 µM (active); in [11] it was 3.98 µM (active). Moreover, the Potency entry in assay [12] was “inactive”.
Take `O=P(O)(O)C(O)(Cn1ccnc1)P(=O)(O)O`: the Z-AUC in [1] is 1.02 (inactive); in assay [1] (setting [16]) it was 1.58; in assay [1] (measured here: PEO4 Z-AUC), 2.08. Further, the values for the z-score in assay [15] (setting [17]), in [15] (setting [18]) and in [15] (setting [19]) were 0.735, 1.17 and 1.01, respectively. Moreover, the activity, negative = inhibition in [2] (parasite line A) is 8.24% (inactive); in assay [2] (parasite line B), -1.43% (inactive). Also, the Potency result in assay [3], in assay [4], in assay [5], in [6], in assay [7] and in assay [8] was “inactive” each time. Further, the Potency result in assay [9], in assay [10], in [11], in assay [12], in assay [13] and in assay [14] was “inactive” throughout.
With `Nc1nc(Cl)nc2c1ncn2[C@H]1C[C@H](O)[C@@H](CO)O1`, the Z-AUC is -0.756 (inactive) in [1], -0.859 in assay [1] (setting [16]) and -0.649 in assay [1] (measured here: PEO4 Z-AUC). Besides, the activity, negative = inhibition in assay [2] (parasite line A) was -3.94% (inactive); in assay [2] (parasite line B), 14.5% (inactive). Besides, the Potency entry in assay [3], in assay [4], in assay [5], in assay [6], in assay [7] and in assay [8] was “inactive” each time. In addition, the Potency entry in assay [9], in assay [10] and in assay [11] was “inactive” each time.
As for `CC1(C)NC(=O)N(c2ccc([N+](=O)[O-])c(C(F)(F)F)c2)C1=O`, the Z-AUC in [1] was 1.11 (inactive); in assay [1] (setting [16]) it was 0.722; in assay [1] (measured here: PEO4 Z-AUC), 0.784. Also, the activity, negative = inhibition was -1.6% (inactive) in assay [2] (parasite line A) and 7.49% (inactive) in assay [2] (parasite line B). The Potency result in [3], in assay [4], in [5], in assay [6], in [7] and in [8] was “inactive” throughout. In addition, the Potency entry in [9], in assay [10], in assay [11], in assay [12], in assay [13] and in assay [14] was “inactive” throughout.
With `CC(C)c1ccc2oc3nc(N)c(C(=O)O)cc3c(=O)c2c1`, the figures for the Z-AUC in [1], in [1] (setting [16]) and in [1] (measured here: PEO4 Z-AUC) were -0.387 (inactive), 0.341 and 0.263, respectively. Besides, the z-score in [15] (setting [17]) was 0.102; in [15] (setting [18]), 0.464; in assay [15] (setting [19]) it was 0.404. The activity, negative = inhibition in assay [2] (parasite line A) is -29.9% (inactive); in assay [2] (parasite line B), -11.5% (inactive). The Potency result in assay [3], in assay [7], in assay [8], in [9], in assay [10] and in assay [12] was “inactive” throughout. Moreover, the Potency result in assay [13] and in [14] was “inactive” each time.
As to `C=C(c1ccc(C(=O)O)cc1)c1cc2c(cc1C)C(C)(C)CCC2(C)C`, the Z-AUC is 1.36 (inactive) in assay [1], 0.659 in [1] (setting [16]) and 0.161 in [1] (measured here: PEO4 Z-AUC). In addition, the figures for the z-score in assay [15] (setting [17]), in assay [15] (setting [18]) and in assay [15] (setting [19]) were 0.216, -0.242 and -0.306, respectively. For the same compound, the activity, negative = inhibition was -4.04% (inactive) in assay [2] (parasite line A) and 4.75% (inactive) in assay [2] (parasite line B). Further, in assay [4], the Potency was 8.91 µM (active). The Potency entry in assay [5], in assay [6], in assay [7], in assay [8], in [9] and in [10] was “inactive” throughout. The Potency result in assay [11], in assay [12], in assay [13] and in assay [14] was “inactive” in each case.
